High-throughput results from PubChem.
ATXN2 expr inh: reduces ATXN2 reporter expression in HEK-293 cells; HEK-293 ATXN2-luciferase reporter, luminescence, 24 h; Potency, µM (highest dose often 57 µM), for the others: at the top dose activity change, negative = inhibition, usual class: inhibitors; 0.72% of 360,000 active; AID 1745845; note: % is set by controls: 0 for no effect and ±100 for the full control effect; nearly all actives have a fitted effect of over 55% in size
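ATXN2-luciferase reporter cells (luciferase flanked by upstream and downstream ATXN2 gene portions) were treated 24 h at 37 °C with compounds at up to 57 uM. SteadyGlo luminescence gave expression; GF-AFC fluorescence gave viability.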
Nrf2 activator: Nrf2 pathway activation | 0.31% of 410,000 active | AID 624171 | AREc32 ARE-luciferase reporter (MCF7-derived line), luminescence, 24 h | Potency, µM (top dose mostly 46.1 µM), for inactives: top-dose activation, hits mostly activators; note: % of control where 0% means no effect; nearly all actives have a fitted effect of over 65% in size
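Luciferase luminescence (Steady-Glo, 30 min at room temperature) served as the read-out of ARE activation in AREc32 cells treated with compounds for 24 hr at 37 deg C.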
A549 tox-1: counter-screen for Nrf2 inhibitors: cytotoxicity in A549 cells; A549 ARE-Fluc cells, CellTiter-Fluor viability, 18-24 h; 0.16% of 390,000 active; Potency, µM (titrated, usually from 46 µM), without a hit: top-dose activity change, negative = cytotoxicity, most hits filed as inhibitors; note: % is set by controls: 0 for no effect and ±100 for the full control effect
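A549 ARE-Fluc cells in 5% FBS OPTI-MEM, 5000 cells/well, rested 2 h then exposed to compounds in concentration-response for 18-24 h at 37 °C. Viability by CellTiter-Fluor fluorescence (Ex 405/Em 525) after 30 min; luciferase luminescence (BugLite, 15 min, RT) read afterwards.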
Nrf2 block: Nrf2 pathway inhibition; A549 ARE-Fluc reporter, luciferase luminescence, 18-24 h; Potency, µM (top dose mostly 46 µM), without a hit: at the top dose activity change, negative = inhibition, most hits filed as inhibitors; 2.1% of 360,000 active; AID 504444; note: % is set by controls: 0 for no effect and ±100 for the full control effect; nearly all actives have a fitted effect of over 60% in size
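Cells were seeded and rested 2 h, then exposed to compounds for 18-24 h. CellTiter-Fluor was read first as a viability measure. BugLite was added 15 min before the final luminescent read of ARE-luciferase activity in A549 cells.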
ATXN viability: cell viability loss in ATXN counter-screen; S2 cells (HEK-293 line with an ATXN2-luciferase reporter) viability, CellTiter-Fluor protease fluorescence, 24 h; Potency, µM (top dose mostly 56.7 µM), hits mostly cytotoxic; 0.49% of 400,000 active; note: nearly all actives have a fitted effect of over 40% in size
FLuc enzyme inh: counter-screen for Nrf2 inhibitors: firefly luciferase enzyme inhibition | shares compounds with Nrf2 block | purified firefly luciferase, luminescence inhibition | Potency, µM (series often up to 57.5 µM), for the others: at the top dose activity change, negative = inhibition, actives largely listed as inhibitors | 4% of 1,400 active | AID 720522; note: % is set by controls: 0 for no effect and ±100 for the full control effect; nearly all actives have a fitted effect of over 65% in size
Target sequence (P08659 whole entry, looked up): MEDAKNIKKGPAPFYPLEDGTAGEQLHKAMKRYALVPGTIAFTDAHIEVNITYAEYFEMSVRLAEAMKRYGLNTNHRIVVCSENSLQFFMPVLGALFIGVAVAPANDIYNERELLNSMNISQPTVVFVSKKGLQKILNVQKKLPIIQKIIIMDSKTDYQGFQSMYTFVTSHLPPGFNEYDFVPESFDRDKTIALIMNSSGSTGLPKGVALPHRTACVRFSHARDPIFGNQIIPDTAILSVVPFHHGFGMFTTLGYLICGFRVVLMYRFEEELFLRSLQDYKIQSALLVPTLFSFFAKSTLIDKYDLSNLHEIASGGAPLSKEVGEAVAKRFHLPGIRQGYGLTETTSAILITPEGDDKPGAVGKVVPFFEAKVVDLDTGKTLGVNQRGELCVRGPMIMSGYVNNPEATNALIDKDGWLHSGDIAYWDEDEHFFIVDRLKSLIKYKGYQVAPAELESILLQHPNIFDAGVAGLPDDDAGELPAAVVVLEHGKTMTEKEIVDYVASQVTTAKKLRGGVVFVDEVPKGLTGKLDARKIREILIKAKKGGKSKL
A549 tox-2: toxic to A549 ARE-Fluc cells in Nrf2 counterscreen. Potency, µM (top dose mostly 46.1 µM), without a hit: at the top dose activity change, negative = cytotoxicity, actives largely listed as inhibitors. A549 ARE-Fluc cells, cytotoxicity counterscreen. shares compounds with Nrf2 block. AID 720523. 2% of 1,400 active;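 note: cells exposed to compounds for 18 to 24 hours; % is set by controls: 0 for no effect and ±100 for the full control effect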
ARE-Fluc inh: confirmation of Nrf2 inhibitors in A549 ARE reporter cells; shares compounds with Nrf2 block; A549 ARE-firefly luciferase reporter, luminescence; Potency, µM (doses to about 46.1 µM), inactives show at the top dose activity change, negative = inhibition, actives largely listed as inhibitors; 74% of 1,400 active; AID 720524; note: % is set by controls: 0 for no effect and ±100 for the full control effect; nearly all actives have a fitted effect of over 65% in size
Active calls of the source: *; [ ] = another dose, or the depositor's remark. In the library only some 2.9% were active in any assay of this set; here they are far more common. Calls come from the whole dose curve; as a rule, active = well fitted curve in the direction sought with a large enough effect; inconclusive = small, poorly fitted or top-dose-only effect, or another doubt; inactive = no such curve, though single readings can be large; an effect the other way counts as inactive or inconclusive. Potency is the fitted concentration of half-maximal effect.

Results for CC12CCC(O)CC1CCC1C2CCC2(C)C(C3=CC(=O)OC3)C(O)CC12O (configuration not stated) ?
ATXN2 expr inh: inconclusive; Nrf2 activator: -1%; A549 tox-1: inconclusive; Nrf2 block: 1.8µM*; ATXN viability: inconclusive; FLuc enzyme inh: 1%; A549 tox-2: inconclusive

How did FC(F)(F)c1ccccc1N1CC1c1ccncc1 (configuration not stated) do in these assays?
ATXN2 expr inh: -12%; Nrf2 activator: 0%; A549 tox-1: 5%; Nrf2 block: -3%; ATXN viability: inactive

What do the screens show for `Cc1ccccc1[N+](=O)[O-]`?
ATXN2 expr inh: -11%; Nrf2 activator: -1%; A549 tox-1: -4%; Nrf2 block: -2%; ATXN viability: inactive

How did COC(=O)C1=C(c2ccc(OCc3ccccc3)cc2)C[C@@H]2CC[C@H]1N2C(=O)NCc1ccc(OC)cc1 do in these assays?
ATXN2 expr inh: 0%; Nrf2 activator: 2%; ATXN viability: inactive

What do the screens show for `O=C1NC(=O)C2(Cc3ccccc3N3CCOCC32)C(=O)N1c1ccccc1` (configuration not stated)?
ATXN2 expr inh: -19%; Nrf2 activator: -1%; A549 tox-1: -10%; Nrf2 block: 6%; ATXN viability: inactive

How did C[C@H]1CCC/C=C/C2C[C@H](O)CC2[C@H](O)/C=C/C(=O)O1 (some centres not stated) do in these assays?
ATXN2 expr inh: inconclusive; Nrf2 activator: 4%; A549 tox-1: inconclusive; Nrf2 block: 0.15µM*; ATXN viability: inconclusive; FLuc enzyme inh: 0%; A549 tox-2: inconclusive

What do the screens show for `CCOC(=O)c1ccccc1NC(=O)c1c(O)[nH]c(=S)[nH]c1=O`?
ATXN2 expr inh: -1%; Nrf2 activator: 1%; A549 tox-1: 3%; Nrf2 block: 6%; ATXN viability: inactive

What do the screens show for `NCCCP(=O)(O)CCc1ccccc1`?
ATXN2 expr inh: 3%; Nrf2 activator: -1%; A549 tox-1: 2%; Nrf2 block: 4%; ATXN viability: inactive

Results for COC(=O)C1=C(c2ccc(F)cc2OCc2ccccc2)C[C@@H]2CC[C@H]1N2C(=O)NCc1ccc(F)cc1 ?
ATXN2 expr inh: inconclusive; Nrf2 activator: 0%; A549 tox-1: -15%; Nrf2 block: inconclusive; ATXN viability: inconclusive

Results for O=C(O)c1sccc1Oc1ccc(F)cc1[N+](=O)[O-] ?
ATXN2 expr inh: -1%; Nrf2 activator: 3%; A549 tox-1: -17%; Nrf2 block: 23µM*; ATXN viability: inactive

What do the screens show for `O=C(Nc1ccccc1F)Oc1cccc(OC(=O)Nc2ccccc2F)c1`?
Nrf2 activator: 0%; A549 tox-1: 0%; Nrf2 block: inconclusive; ATXN viability: inconclusive

What do the screens show for `O=C(Nc1ccc2nc(SCC(=O)N3CCCc4ccccc43)sc2c1)c1cccc(F)c1`?
Nrf2 activator: 1%; A549 tox-1: -2%; Nrf2 block: inconclusive

What do the screens show for `COc1ccc(CC2C(=O)NC(C)C(=O)N(C)C3C(=O)N(C)C(Cc4ccc(O)c(c4)Oc4ccc(cc4)C3O)C(=O)NC(C)C(=O)NC(C)C(=O)N2C)cc1` (configuration not stated)?
ATXN2 expr inh: 0.084µM*; Nrf2 activator: -2%; A549 tox-1: inconclusive; Nrf2 block: 1.3µM*; ATXN viability: inconclusive; FLuc enzyme inh: 3%; A549 tox-2: inconclusive; ARE-Fluc inh: 0.41µM*

What do the screens show for `C[C@H]1[C@@H](OS(=O)(=O)O)C[C@@H]2C[C@H]([C@@H](O)c3cc(=O)[nH]c(=O)[nH]3)NC3=NC[C@H]1N32`?
ATXN2 expr inh: 10µM*; Nrf2 activator: -3%; A549 tox-1: -29%; Nrf2 block: 0.65µM*; ATXN viability: inactive; FLuc enzyme inh: 2%; ARE-Fluc inh: 0.23µM*

Results for CCc1ccc(CNC(=O)C2CCN(C(=O)c3ccc(-n4c(C)cc5ccccc54)s3)CC2)cc1 ?
Nrf2 activator: 0%; A549 tox-1: -29%; Nrf2 block: 18µM*

Results for CCOc1ccc(CCNC(=O)c2cnc3sc(N4CCCC4)nn3c2=O)cc1 ?
Nrf2 activator: -1%; A549 tox-1: -15%; Nrf2 block: 12µM*

Results for Cn1cc(C(=O)OCC(=O)NC2(C#N)CCCC2)c2ccccc21 ?
ATXN2 expr inh: 8%; Nrf2 activator: 0%; A549 tox-1: 4%; Nrf2 block: -29%; ATXN viability: inactive

What do the screens show for `O=C(CCCCCCCCCCC(=O)NCc1cccnc1)NCc1cccnc1`?
ATXN2 expr inh: 27%; Nrf2 activator: 0%; A549 tox-1: -1%; Nrf2 block: inconclusive; ATXN viability: inactive; FLuc enzyme inh: 4%; A549 tox-2: -6%; ARE-Fluc inh: inconclusive

What do the screens show for `c1ccc(CNC2CCCCCCC2)cc1` (tested in a mixture with another compound)?
ATXN2 expr inh: -16%; Nrf2 activator: 0%; A549 tox-1: inconclusive; Nrf2 block: 8%; ATXN viability: inactive

How did CC(=O)C1CCOC1=O (configuration not stated) do in these assays?
ATXN2 expr inh: 4%; ATXN viability: inactive

How did O=C(Nc1ccc(OC(=O)N2CCCCC2)cc1)N1CCOCC1 do in these assays?
ATXN2 expr inh: inconclusive; Nrf2 activator: -3%; A549 tox-1: -3%; Nrf2 block: 9.2µM*; ATXN viability: inactive; FLuc enzyme inh: -10%; A549 tox-2: -5%; ARE-Fluc inh: 5.2µM*

What do the screens show for `CN1C(=O)/C(=C/c2ccc(Cl)s2)C(=O)NC1=S`?
ATXN2 expr inh: inconclusive; Nrf2 activator: 0%; A549 tox-1: -13%; Nrf2 block: inconclusive; ATXN viability: 16µM*

What do the screens show for `Cc1ccc(NC(=O)C2CCCN(C(=O)c3cnn(-c4ccccc4)c3-n3cccc3)C2)cc1` (configuration not stated)?
ATXN2 expr inh: -10%; Nrf2 activator: 1%; A549 tox-1: -6%; Nrf2 block: 13µM*; ATXN viability: inactive
